From PubChem BioAssay AID1508624 (National Center for Advancing Translational Sciences (NCATS), 2021)
Hit rate of the full screen: of about 48,000 compounds, about 120 (0.25%) were called active. Not shown: some 4% with an inconclusive outcome. Shown is part of a subset that was picked to be rich in actives. Values without a mark were called inactive. Calls follow the shape of the dose curve; as a rule, active = well fitted activation curve with a large enough effect; inconclusive = small, poorly fitted or top-dose-only effect, or another doubt; inactive = no such curve, though single readings can be large or run the other way.

Test: Primary qHTS for Identification of Small Molecule Activators of Huntingtin-Antisense Promoter Activity; also: nearly all actives have a fitted effect of over 55% in size
Settings: HEK293 HTT-AS promoter firefly luciferase reporter, 24 h; series mostly up to 57.5 µM; activity change, positive = activation: at the top concentration
From the text: Assay Provider: Russell L. Margolis M.D.
Department Neurology, Johns Hopkins University School of Medicine, Baltimore, MD
Huntington's Disease (HD) is a neurodegenerative disorder caused by a CAG repeat expansion in exon 1 of huntingtin (HTT). While there are currently no disease-modifying treatments for HD, recent efforts have focused on development of nucleotide-based therapeutics to lower HTT expression. As an alternative to siRNA or oligonucleotide methods, we hypothesized that suppression of HTT expression might be accomplished by small molecules that either (1) directly decrease HTT expression by suppressing HTT promoter activity or (2) indirectly decrease HTT expression by increasing the promoter activity of HTT-AS, the gene antisense to HTT that appears to inhibit expression of HTT.
We developed and employed a high throughput screen for modifiers of HTT and HTT-AS promoter activity using luminescent reporter HEK293 cells; of the 52,041 compounds tested, we identified 898 replicable hits. We used a rigorous stepwise approach to assess compound toxicity and the capacity of the compounds to specifically lower huntingtin protein in 5 different cell lines, including HEK293 cells, HD lymphoblastoid cells, mouse primary neurons, HD iPSCs differentiated into cortical-like neurons, and HD hESCs. We found no compounds which were able to lower huntingtin without lowering cell viability in all assays, though the potential efficacy of a few compounds at non-toxic doses could not be excluded.
SEQUENCE No. (1, 2, 3, etc.); […] (e.g., Cells, Incubation, Reagent, etc.); VALUE and DESCRIPTION.
1; Reagent; 4 uL; 2,500 Hek293 luciferase reporter cells per wells
3; Compound; 23 nL; Control inhibitor / compound library
5; Reagent; 2.5 uL; Firefly Luc reagent; Dual-Glo Luciferase Reporter Assay System (Promega)
6; Time; 10 min; room temperature incubation
7; Detection; Luminescence; FLuc
NOTES (numbers refer to sequence above)
1; High-throughput screening, measuring luminescence from a Hek293 luciferase reporter, was performed in 1,536 well white-walled tissue-culture treated plates. 2,500 cells were plated in 4 µL of Opti-MEM per well using a Multidrop Combi Reagent Dispenser (ThermoFisher).
2; Assay plates were cultured for 24 hours.
3; Control inhibitor (PTC124; final concentration of 50 uM) and compound library (at final concentrations of 460 nM - 57.5 uM) were added to the assay plate using the Kalypsis Pintool Robotic System equipped with 1536 pinheads.
4; Cells were then incubated for 24 hours at 37 degrees C prior to luminescence measurements.
5; In all cases, luminescence was measured using the Dual-Glo Luciferase Reporter Assay System (Promega) following the manufacturer's instructions.
6; Room temperature incubation.
7; Luminescence signal was obtained using the PerkinElmer ViewLux plate reader. Results were normalized to vehicle control (0% activity) and zero RLU (-100% activity).

Row | Compound | activity change, positive = activation
1 | Cc1cc(C)cc(NC(=O)CCCc2nc(-c3ccccc3Cl)no2)c1 | -12.4%
2 | COc1cccc(-n2cc(C(=O)NCc3cccc(Cl)c3)c3ccccc3c2=O)c1 | -25.7%
3 | CCN(CC)c1ccc(NC(=O)CN2C(=O)c3cccnc3Oc3ccc(Cl)cc32)c(C)c1 | -5.22%
4 | CCOC(=O)c1ccc(NC(=O)CC2C(=O)N(c3ccccc3)C(=O)N2Cc2cccs2)cc1 (stereo unspecified) | -8.82%
5 | COc1cccc(NC(=O)N(Cc2cn(C)c3ccccc23)C2CCCCCC2)c1 | -30.5%
6 | CSc1ccccc1-c1nnc(NC(=O)c2ccc3c(c2)OCCO3)o1 | 23.7%
7 | Cc1ccccc1OCCSc1nc2ccc(NC(=O)c3ccco3)cc2s1 | -25%
8 | CC(C)c1ccc(C2CC(=O)N3CN(C4CCCCC4)CSC3=C2C#N)cc1 (stereo unspecified) | -23%
9 | COc1ccccc1N1CCN(C2C(=O)c3ccccc3N2C(C)=O)CC1 (stereo unspecified) | -15.5%
10 | Cc1cc(Cl)ccc1NC(=O)Cc1ccc(NC(=O)N2CCCCc3ccccc32)cc1 | -3.06%
11 | CSc1ccc(C2C(C(=O)Nc3ccccc3)=C(C)Nc3nc4ccccc4n32)cc1 (stereo unspecified) | -8.48%
12 | O=C(NC1CC(=O)N(c2ccc(F)cc2)C1)c1cccs1 (stereo unspecified) | -7.05%
13 | COc1cc(OC)cc(C(=O)Nc2ccc3nc(Nc4cccc(C(F)(F)F)c4)cc(C)c3c2)c1 | -45.6%
14 | COc1cccc(-n2c(=O)c3c(C)c(C(=O)N(C)C)sc3n(CC(=O)NCCc3ccc(OC)c(OC)c3)c2=O)c1 | -9.08%
15 | COc1ccc(Cl)cc1NC(=O)Cn1c(=O)c2ccccc2n2nncc12 | -0.66%
16 | COc1ccc(CCC(=O)NCCc2csc(-c3ccc(Cl)cc3)n2)cc1 | -23.5%
17 | O=C(CC(c1cccs1)N1Cc2ccccc2C1=O)Nc1ccc(F)cc1F (stereo unspecified) | -27.2%
18 | COc1ccccc1N1CCN(c2ncnc3onc(-c4ccc(F)cc4)c23)CC1 | -11.1%
19 | COc1ccc(CNC(=O)Cn2nnc(-c3ccccc3F)n2)cc1 | -9.07%
20 | COc1ccc(CN2C(=O)C(NC(=O)c3cccc(C)c3)(C(F)(F)F)N=C2c2ccccc2)cc1 (stereo unspecified) | -24%
21 | CCOc1ccc(CCNC(=O)c2csc3c2CCCCC3)cc1 | -21.7%
22 | COCCNC(=O)c1ccc2c(c1)N=C(C)c1cc(C)ccc1S2 | -31.8%
23 | CC(=O)N1CCCc2cc(S(=O)(=O)N3CCC(C(=O)NCc4ccc(F)cc4)CC3)ccc21 | -27%

Row | Compound | activity change, positive = activation
24 | CCOC(=O)C1CCCN(S(=O)(=O)c2cc(-c3cc(C)no3)ccc2OC)C1 (stereo unspecified) | -4.74%
25 | O=C(c1ccc(C(F)(F)F)cc1)N1CCC(c2nc(-c3ccc(S(=O)(=O)N4CCCC4)cc3)no2)CC1 | -29.4%
26 | COc1ccc(CCNC(=O)c2ccc(-n3c(C)cc4c3CCCC4)cc2)cc1OC | 9.05%
27 | CSc1ccc(NC(=O)Cn2nnnc2-c2ccccc2F)cc1 | 2.75%
28 | Cn1cc(S(=O)(=O)N2CCCCCC2)cc1C(=O)N1CCN(c2ccc(F)cc2)CC1 | -20.1%
29 | CCCC(=O)Nc1cc(C(=O)NCc2ccc(OC)cc2)ccc1S(=O)(=O)c1ccc(Cl)cc1 | 1.22%
30 | C=C1CCC2[C@](C)(CO)C(O)CC[C@]2(C)C1CC=C1C(=O)OCC1O (stereo partly specified) | -4.74% [at 116 µM, percent change from vehicle, -100% = no light]
31 | CCN(CC)CCNc1ncnc2c1cnn2-c1cc(Cl)ccc1C | -12%
32 | CCCc1nn2c(=O)cc(COC(=O)c3ccc(NC(=O)COc4ccc(F)cc4)cc3)nc2s1 | -14.4%
33 | CCCN(CCC)C(=O)C(Cc1ccccc1)NS(=O)(=O)c1ccc2c(c1)c(=O)n(C)c(=O)n2C (stereo unspecified) | -13.7%
34 | Cc1ccc(C)c(N2C(=O)N(Cc3c(F)cccc3Cl)c3ccccc3S2(=O)=O)c1 | -7.55%
35 | CCn1cc(C(=O)N2CCN(c3cc(Cl)ccc3C)CC2)c(=O)c2cc(S(=O)(=O)N3CCCC3)ccc21 | 10.5% [at 11.5 µM, percent change from vehicle, -100% = no light]
36 | COc1ccc(CCNC(=O)c2ccc(CSCc3ccc(C)cc3)o2)cc1OC | -31.8%
37 | COc1ccc(-c2nc(CN3CCC(C(=O)NCc4ccccc4)CC3)c(C)o2)cc1OC | -3.36%
38 | COc1ccc(-n2c(=O)c3ccccc3n(Cc3ccccc3Cl)c2=O)cc1 | -22.4%
39 | CCC(=O)N1c2ccccc2CC1C(=O)N1CCN(c2cccc(OC)c2)CC1 (stereo unspecified) | -17.5%
40 | Cc1c(-c2nsc(NC(=O)c3cccc(Cl)c3)n2)nnn1-c1ccccc1C(F)(F)F | -85.6%
41 | O=C(Nc1cc(-c2nc3ccccc3o2)ccc1Cl)c1cc([N+](=O)[O-])ccc1N1CCOCC1 | 4.83%
42 | COc1ccc(-c2nnc(SCC(=O)Nc3ccccc3C)o2)cc1OC | -4.55%
43 | CCC(=O)N1c2ccccc2CC1C(=O)N1CCN(c2ccccc2F)CC1 (stereo unspecified) | -5.95%
44 | CO[C@@H]1[C@@H](O)[C@H](O)[C@@H](n2c3c(Cl)cccc3c3c4c(c5c6cccc(Cl)c6[nH]c5c32)C(=O)NC4=O)O[C@@H]1CO | -36%
45 | Cc1cccc(N2CCN(C(=O)Cn3ncc4c5ccccc5n(C)c4c3=O)CC2C)c1 (stereo unspecified) | -6.74%
46 | O=C(c1ccc(Br)cc1)N(Cc1cccs1)c1ccc(F)cc1 | -26.9%
